From PubChem BioAssay
cardiac RTF act – cardiac RTF calcium sensitization | P19429+P45379 | IANBD-labeled TnC RTF fluorescence at EC20 calcium; 0% EC20 calcium, 100% full calcium | activation, % at 7.2 µM | 340,000 tested, 0.24% active | AID 493008;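 active = activation above the mean over all tested compounds plus 3 SD, cut at about 30% in these data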;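 note: rise in fluorescence read as greater calcium sensitivity of cardiac thin filaments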
Cardiac RTF inh – cardiac RTF calcium desensitization. P19429+P45379. IANBD-labeled cardiac RTF, Ca2+ fluorescence. inhibition, % at 7.15 µM. 340,000 tested, 0.12% active;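 active = inhibition above the mean inhibition of all tested compounds plus 3 SD, cut at about 17% in these data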;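 note: assay run at fixed EC70 calcium of 1.6 mM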
IDE cell activ – activators of human insulin-degrading enzyme in cells; HEK cells, FAbeta-B cleavage, fluorescence polarization; 0% vehicle, 100% cell-free pure enzyme wells; activation, % at 5.96 µM; 340,000 tested, 0.073% active; AID 493087;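 active = activation above the mean of all tested compounds plus 3 SD, set per screening campaign, cut at about 17% in these data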
CRFR2-BP ag – agonists of human CRF-binding protein/CRF-R2 receptor complex; HEK293 CRF-R2/CRF-BP, calcium dye fluorescence (FLIPR); percent of saturating CRF peptide response; AID 588473; 350,000 tested, 0.46% active; activation, % at 13.2 µM;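 active = activation of at least 50%, plus an integration ratio under a set limit after plate pattern correction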;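 note: plate controls were neutral control wells without compound for no effect and CRF at EC100 for full effect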
TPT1 inh – C. albicans TPT1 enzyme inhibition | 300,000 tested, 0.81% active | inhibition, % at 5 µM | recombinant caTPT1, FP RNA substrate dephosphorylation;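 active = inhibition above the mean of all tested compounds plus 3 SD, set per screening campaign, cut at about 24% in these data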;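 note: plate controls were DMSO alone for no effect and ferristatin control at 100 nM for full effect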
IDE cell inh – cellular human IDE inhibition; HEK cells, FAbetaB cleavage, fluorescence polarization; inhibition, % at 5.59 µM; P14735; 320,000 tested, 0.41% active;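 active = percent inhibition above the average of all tested compounds plus 3 SD, set per screening campaign, cut at about 16% in these data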;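 note: IDE supplied by intact live HEK cells; FP after avidin binding of uncleaved biotin substrate so inhibition keeps polarization high; 0% = DMSO wells and 100% = 60 µM reference IDE inhibitor Ii1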
TPT1 inh confirm – TPT1 (C. albicans) inhibition, confirmation; shares compounds with TPT1 inh; 2,400 tested, 74% active; inhibition, % at 5 µM; recombinant caTPT1, fluorescence polarization, RNase T1 coupled;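 active = inhibition above the primary screen limit, the mean inhibition of all tested compounds plus 3 SD, cut at about 25% in these data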
RNase T1 counter – blocks Aspergillus oryzae RNase T1, a TPT1 counter-screen; 2,400 tested, 83% active; inhibition, % at 5 µM; shares compounds with TPT1 inh; RNase T1 cleavage, fluorescence polarization, 1536-well;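 active = inhibition above the solvent-only control well mean plus 3 SD, limit set per screening run, cut at about 23% in these data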;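 note: plate controls were DMSO wells with enzyme for no effect and wells without RNase T1 for full effect; inhibitors block cleavage so intact labeled substrate keeps polarization high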
Target sequence (P00651 whole entry, looked up): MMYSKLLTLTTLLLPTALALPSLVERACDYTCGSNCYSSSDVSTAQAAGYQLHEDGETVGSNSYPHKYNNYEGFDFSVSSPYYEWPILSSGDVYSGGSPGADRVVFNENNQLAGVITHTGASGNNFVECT
Starred values were filed as active, the others as inactive; . = no result given. The list is not random: actives were taken first. Their share in the collection is about 1.5%.

SMILES	cardiac RTF act	Cardiac RTF inh	IDE cell activ	CRFR2-BP ag	TPT1 inh	IDE cell inh	TPT1 inh confirm	RNase T1 counter
Cc1cc(C)c(C)c(S(=O)(=O)N2CCNC(=O)C2)c1C	.	.	.	-0.5	.	.	.	.
CCCOc1cc(N(CC)CC)ccc1/C=C(/C#N)c1nc2ccc(C)cc2[nH]1	60.8*	-189.2	-101.9	107.3*	184.2*	105.0*	192.6*	171.1*
Oc1ccc(Cl)cc1C=Nc1ccccc1Br	-0.9	1.3	6.7	7.1	-3.7	0.7	.	.
O=C(/C=C\c1ccc(-c2ccccc2)o1)c1ccccc1	1.6	6.1	-5.9	4.3	14.3	7.4	.	.
CC(=O)c1cccc(NS(=O)(=O)c2ccc(-c3cnc(C4CC4)o3)cc2)c1	0.0	1.7	0.6	0.0	28.3*	-1.4	7.0	9.4
CCOc1ccccc1-n1c(SCC(=O)N(C(C)C)C(C)C)nnc1-c1cccnc1	7.0	4.3	-19.9	0.6	-6.3	12.3	.	.
CC(=O)Nc1sc(/C(C#N)=C\c2cccc(Cl)c2)nc1-c1ccc(C)cc1	43.0*	-95.9	-8.2	318.6*	35.6*	8.5	36.2*	47.9*
COc1ccc(S(=O)(=O)N2CCCCCC2)cc1C(=O)N(C)Cc1c(F)cccc1Cl	-5.3	3.7	-1.1	0.0	.	5.8	.	.
COc1ccc2c(c1)C1NC(=S)NC(C)(O2)C1C(=O)Nc1ccc(Cl)cc1 (stereo not given)	-1.4	0.4	-6.8	-2.5	-2.9	15.0	.	.
CC(C)(C)c1ccc(C(=O)NCc2nnc(SCC(=O)NCC3CCCO3)o2)cc1 (stereo not given)	-3.6	-5.5	4.7	-0.1	-1.7	-1.3	.	.
CCNC(=O)N1C[C@H]2CON(C)[C@H]2C[C@H]1c1ccccc1Br	.	.	.	0.2	.	.	.	.
Cc1ccsc1C1NC(=O)c2c(sc3c2CCN(C)C3)N1 (stereo not given)	28.7	-47.2	-7.8	65.2*	60.8*	11.9	55.5*	65.0*
O=C(c1ccco1)N1CCN(c2ccc(Cl)cc2)CC1	-4.0	6.5	-1.7	5.1	1.7	-2.2	.	.
COc1ccccc1N=Cc1c(C)[nH]n(-c2ccc(C)cc2C)c1=O	2.4	-6.8	6.6	0.7	-3.1	-1.7	.	.
CC(Sc1nnc2c(n1)[nH]c1ccccc12)C(=O)NC1CCCCC1 (stereo not given)	-2.2	10.3	1.0	-2.9	-3.0	-6.2	.	.
COc1ccc(/C=C2/CC/C(=C\c3ccc(OC)c(OC)c3OC)C2=O)c(OC)c1OC	-1.6	12.9	2.1	52.2*	24.4*	5.8	36.5*	42.7*
COC(=O)[C@H]1[C@H]2C[C@@H]3c4[nH]c5cc(OC)ccc5c4CCN3C[C@H]2C[C@@H](OC(=O)c2cc(OC)c(OC)c(OC)c2)[C@@H]1OC	14.0	-2.3	2.7	4.7	41.4*	4.6	45.1*	57.6*
COC(=O)C=C1CCC2C3CCC4=CC(=O)CCC4(C)C3C(=O)CC12C (stereo not given)	-7.8	0.6	-6.6	-1.0	.	.	.	.
COc1cc(/C=C2\NC(=S)N(C)C2=O)ccc1O	7.3	-6.9	-21.7	4.7	27.2*	12.2	30.2*	35.3*
COc1ccccc1C1C([N+](=O)[O-])=CC([N+](=O)[O-])=CN1C (stereo not given)	8.3	-20.3	-5.3	1.2	42.2*	0.8	51.5*	60.8*
CC(=O)C1CCC2C3CCC4=CC(=O)CC[C@]4(C)[C@@]3(F)C(O)C[C@]12C (stereo not given in full)	1.1	1.6	2.0	-1.6	-3.7	5.7	.	.
O=C(O)c1cccc(N/N=C/c2ccc(OC(F)(F)F)cc2)c1	-2.2	1.0	3.8	-1.7	-2.2	-0.4	.	.
Cc1c(C(=O)N/N=C/c2ccc(-c3ccccc3[N+](=O)[O-])o2)sc(N)c1C#N	8.4	-3.6	-0.7	0.2	7.2	-2.7	.	.
CN1CCc2c(sc3c2C(=O)NC(c2cccs2)N3)C1 (stereo not given)	16.1	-35.5	-4.4	57.6*	33.6*	8.3	23.4	35.3*
Cc1ccc2nc(N/N=C\c3ccc([N+](=O)[O-])o3)nc(-c3ccccc3)c2c1	1.2	0.2	-3.4	2.4	52.3*	1.3	49.5*	44.1*
SMILES	cardiac RTF act	Cardiac RTF inh	IDE cell activ	CRFR2-BP ag	TPT1 inh	IDE cell inh	TPT1 inh confirm	RNase T1 counter
COC(=O)C1C2CC3c4[nH]c5cc(OC)ccc5c4CCN3CC2CC(OC2CCCCO2)C1OC (stereo not given)	.	.	.	5.1	.	.	.	.
c1ccc(-c2cn3nc(-c4ccccc4)c(-c4ccccc4)nc3n2)cc1	-2.0	-13.6	3.3	31.3	34.3*	-3.9	43.5*	51.3*
CCCCCN(C(=O)CCC(=O)OC(C)C(=O)NC1CCCCC1)c1c(N)n(CCCC)c(=O)[nH]c1=O (stereo not given)	-16.0	-4.1	1.9	4.3	1.1	-2.8	.	.
CC(NC(=O)/C(C#N)=C/c1ccco1)c1ccccc1 (stereo not given)	-1.9	-5.0	-0.2	4.0	2.2	-1.4	.	.
CC(C)(C)OC(=O)C[C@@H]1C/C=C\C[C@@H](CC(=O)NCCO)C(=O)N2CCC[C@H]2COC1=O	-0.7	-11.8	1.5	-2.1	.	0.5	.	.
CCCC1=[N+](CC(=O)c2ccccc2)CCn2cccc21	4.9	-19.4	-4.5	6.8	86.4*	0.7	8.1	14.2
COc1cc([N+](=O)[O-])cc(/C=N/NC(=O)c2cncc(Br)c2)c1O	0.8	-11.3	3.0	3.4	42.4*	-2.3	43.4*	59.4*
COc1ccc(CCNC(=O)CSc2nnc(C(C)N(C)C)n2Cc2ccccc2)cc1OC (stereo not given)	-4.4	8.7	3.8	-2.0	99.7*	4.0	-1.2	3.3
Nc1nc(-c2ccccc2)c(-c2ccccc2)s1	4.8	-5.5	-3.1	-0.3	-1.8	1.0	.	.
Cc1cccc(N2CCN(C(=O)c3ccc4c(c3)NC(=O)C(CSCc3ccc(F)cc3)N4)CC2C)c1 (stereo not given)	.	.	.	.	122.1*	-5.1	61.9*	74.3*
Nc1nc(-c2ccccc2)c(-c2ccc([N+](=O)[O-])cc2)s1	7.3	-8.4	-6.5	14.2	40.3*	1.1	51.1*	68.9*
CCOC(=O)/C=c1\s/c(=C\c2c(OC)ccc3ccccc23)c(=O)n1CC(=O)NCC1CCCO1 (stereo not given)	10.2	-13.1	-0.6	1.3	28.2*	3.6	41.4*	49.9*
COc1ccc(C(=O)NNC(=S)NC(=O)c2ccc(Br)o2)cc1OC	-1.1	3.2	8.6	10.0	3.7	1.6	.	.
Oc1c(C=NCc2ccc(F)cc2)[nH]c2ccc(Br)c(Cl)c12	.	.	.	.	53.5*	5.3	97.3*	103.9*
COC(=O)CSCc1nc2ccccc2[nH]c1=O	1.1	-6.0	-2.3	21.5	64.4*	11.6	61.0*	72.0*
